Among the data in paper PMC11062922 (Nature Chemical Biology, 2023) are potency estimated from few doses values, retold here.

Common to all, as to parameters: species or system human, MV4-11 + K-562 + COLO205 + SK-N-BE2 + OVCAR-8
The subject of assay [1] is ADRBK1. The note with it: read-out: apparent Kd, n = 1.
The subject of assay [2] is CDK4. The note with it: read-out: apparent Kd; compound concentrations:100 nM and 1000 nM (sheet 'Samples'); n = 1.
In assay [3] the test system is CDK6. The note with it: read-out: apparent Kd, n = 1.
The subject of assay [4] is MAP2K2. The note with it: read-out: apparent Kd, n = 1.
For assay [5], the system named is MAPK14. The note with it: read-out: apparent Kd; compound concentrations:100 nM and 1000 nM (sheet 'Samples'); n = 1.
Assay [6] concerns MAPKAPK2. The note with it: read-out: apparent Kd; compound concentrations:100 nM and 1000 nM (sheet 'Samples'); n = 1.
For assay [7], the system named is NQO2. The note with it: read-out: apparent Kd; compound concentrations:100 nM and 1000 nM (sheet 'Samples'); n = 1.
Assay [8] has as its system PRKCZ. The note with it: read-out: apparent Kd; compound concentrations:100 nM and 1000 nM (sheet 'Samples'); n = 1.
For assay [9], the system named is TP53RK. The note with it: read-out: apparent Kd; compound concentrations:100 nM and 1000 nM (sheet 'Samples'); n = 1.
Assay [10] relates to AKT1. The note with it: read-out: apparent Kd; compound concentrations: 100 nM and 1000 nM (sheet 'Samples'), CATDS: 0.12373221048930499; n = 1.
The test system of assay [11] is AKT2. The note with it: read-out: apparent Kd, n = 1.
The test system of assay [12] is MAP2K1. The note with it: read-out: apparent Kd; compound concentrations: 100 nM and 1000 nM (sheet 'Samples'), CATDS: 0.131345384217323; n = 1.
The test system of assay [13] is NNT. The note with it: read-out: apparent Kd; compound concentrations: 100 nM and 1000 nM (sheet 'Samples'), CATDS: 0.14240170913061401; n = 1.
Assay [14] deals with NQO1. The note with it: read-out: apparent Kd, n = 1.
For assay [15], the system named is ADK. The note with it: read-out: apparent Kd; compound concentrations: 100 nM and 1000 nM (sheet 'Samples'), CATDS: 1; n = 1.
Assay [16] relates to ADCK3. The note with it: read-out: apparent Kd; compound concentrations: 100 nM and 1000 nM (sheet 'Samples'), CATDS: 0.21121986416857899; n = 1.
Assay [17] concerns RIPK2. The note with it: read-out: apparent Kd; compound concentrations: 100 nM and 1000 nM (sheet 'Samples'), CATDS: 0.926895955727292; n = 1.
In assay [18] the test system is RIPK3. The note with it: read-out: apparent Kd; compound concentrations: 100 nM and 1000 nM (sheet 'Samples'), CATDS: 0.31380158399753799; n = 1.
Assay [19] deals with AKT3. The note with it: read-out: apparent Kd; compound concentrations:100 nM and 1000 nM (sheet 'Samples'); n = 1.
In assay [20] the test system is PKN2. The note with it: read-out: apparent Kd; compound concentrations:100 nM and 1000 nM (sheet 'Samples'); n = 1.
Assay [21] deals with PRKCI. The note with it: read-out: apparent Kd; compound concentrations:100 nM and 1000 nM (sheet 'Samples'); n = 1.
Assay [22] relates to PRKG1. The note with it: read-out: apparent Kd; compound concentrations:100 nM and 1000 nM (sheet 'Samples'); n = 1.
In assay [23] the test system is ROCK2. The note with it: read-out: apparent Kd; compound concentrations:100 nM and 1000 nM (sheet 'Samples'); n = 1.
Assay [24] deals with RPS6KB1. The note with it: read-out: apparent Kd; compound concentrations:100 nM and 1000 nM (sheet 'Samples'); n = 1.
The test system of assay [25] is TTN. The note with it: read-out: apparent Kd; compound concentrations:100 nM and 1000 nM (sheet 'Samples'); n = 1.
The mark [26] stands for this setting: compound concentrations:100 nM and 1000 nM (sheet 'Samples').

Read-outs that look alike come from different tables or passages of the source.

Turning to `Cc1ccccc1-c1cc(-c2c[nH]nc2-c2ccccn2)ccn1` [GW680061X], the potency estimated from few doses in assay [1] (setting [26]) is 2140 nM; in assay [2], 1890 nM; in assay [3] (setting [26]), 1960 nM; in [4] (setting [26]), 2250 nM; in assay [5], 993 nM; in [6], 470 nM. For the same compound, the potency estimated from few doses in assay [7] is 1210 nM; in [8] it was 2260 nM; in assay [9] it was 2160 nM.

On to `Nc1n[nH]c2nnc(-c3ccccc3)cc12` [SB-517389], for which the potency estimated from few doses in assay [1] (setting [26]) is 1380 nM; in assay [3] (setting [26]), 1870 nM.

For the compound `Nc1cccc(-c2ccc3c(N)n[nH]c3c2)n1` [GSK2192730A], in assay [1] (compound concentrations: 100 nM and 1000 nM (sheet 'Samples'), CATDS: 1), the potency estimated from few doses was 1750 nM.

Turning to `Cn1cc(C2=C(c3ccc4ccccc4c3)C(=O)NC2=O)c2ccccc21` [RO0317254-000], the potency estimated from few doses in assay [1] (compound concentrations: 100 nM and 1000 nM (sheet 'Samples'), CATDS: 0.11613570195442) was 2340 nM; in assay [10] it was 2050 nM; in [11] (compound concentrations: 100 nM and 1000 nM (sheet 'Samples'), CATDS: 0.121499008172246), 2130 nM; in assay [3] (compound concentrations: 100 nM and 1000 nM (sheet 'Samples'), CATDS: 0.120580307710246) it was 2160 nM; in assay [12] it was 1820 nM; in [4] (compound concentrations: 100 nM and 1000 nM (sheet 'Samples'), CATDS: 0.121431246351448), 2130 nM. The potency estimated from few doses in [13] was 1570 nM; in [14] (compound concentrations: 100 nM and 1000 nM (sheet 'Samples'), CATDS: 0.12637990091667001) it was 1960 nM.

For the compound `O=C(Nc1n[nH]c2nc(-c3ccco3)c(Br)cc12)C1CC1` [SB-739452], the potency estimated from few doses in [15] is 1720 nM.

Regarding `CC(C)S(=O)(=O)c1ccc2nccc(Nc3ccc4scnc4c3)c2c1` [GSK872], the values for the potency estimated from few doses in [16], in [17] and in assay [18] were 483 nM, 2.51 nM and 70.7 nM, respectively.

As to `CCn1c(-c2nonc2N)nc2cnc(Oc3cccc(NC(=O)c4ccc(OCCN5CCOCC5)cc4)c3)cc21.Cl` [GSK269962B], the potency estimated from few doses is 1480 nM in assay [1] (setting [26]); 2180 nM in assay [11] (setting [26]); 1600 nM in [19]; 175 nM in assay [14] (setting [26]); 1850 nM in [20]; 1970 nM in assay [21]. In addition, the potency estimated from few doses was 70.3 nM in [22], 294 nM in assay [23], 719 nM in [24] and 388 nM in assay [25].
